# GalR3 antag – antagonists of human GalR3; actives 0.44% (n = 360,000); AID 651719; inhibition, % at 3 µM; HEK293 GalR3-CNG cAMP membrane potential fluorescence; galR3 body fused to GalR1 C-terminus; O60755;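 active means inhibition above the screen-wide average plus 3 SD, cut at about 13% in these data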;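 further: forskolin and galanin both at EC90 stimulate the cells; cAMP rise reported by CNG channel membrane potential dye signal; 0% = forskolin plus galanin with DMSO and 100% = forskolin alone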
# Target sequence (O60755 1-299 limits assumed): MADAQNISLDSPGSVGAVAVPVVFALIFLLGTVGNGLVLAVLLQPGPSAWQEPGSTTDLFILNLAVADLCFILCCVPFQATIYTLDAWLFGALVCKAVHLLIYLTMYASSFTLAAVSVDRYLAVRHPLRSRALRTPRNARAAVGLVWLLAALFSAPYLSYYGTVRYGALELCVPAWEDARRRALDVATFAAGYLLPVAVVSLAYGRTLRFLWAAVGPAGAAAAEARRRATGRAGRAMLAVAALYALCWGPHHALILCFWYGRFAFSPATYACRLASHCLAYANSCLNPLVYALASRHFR
# SMARCA2 act – increases SMARCA2 function in MMTV reporter cells; MG213 cells, MMTV-luciferase reporter, dexamethasone, overnight; activation, % at 9.1 µM; actives 1% (n = 370,000); in the data active means activation above about 7.8%;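 further: 0% = vehicle wells and 100% = reference activator wells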
# COUP-TFII inh – inhibitors of human COUP-TFII (NR2F2); inhibition, % at 8.6 µM; actives 0.7% (n = 370,000); HEK293T NGFI-A luciferase reporter, luminescence; P24468;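 active means inhibition above a per-plate cutoff, mean inhibition of test wells between control levels plus 3 SD, cut at about 38% in these data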;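 further: cells cotransfected with COUP-TFII expression vector driving the NGFI-A reporter; 0% = median of COUP-TF2 test wells and 100% = reporter-only cells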
# Target sequence (P24468 whole entry, looked up): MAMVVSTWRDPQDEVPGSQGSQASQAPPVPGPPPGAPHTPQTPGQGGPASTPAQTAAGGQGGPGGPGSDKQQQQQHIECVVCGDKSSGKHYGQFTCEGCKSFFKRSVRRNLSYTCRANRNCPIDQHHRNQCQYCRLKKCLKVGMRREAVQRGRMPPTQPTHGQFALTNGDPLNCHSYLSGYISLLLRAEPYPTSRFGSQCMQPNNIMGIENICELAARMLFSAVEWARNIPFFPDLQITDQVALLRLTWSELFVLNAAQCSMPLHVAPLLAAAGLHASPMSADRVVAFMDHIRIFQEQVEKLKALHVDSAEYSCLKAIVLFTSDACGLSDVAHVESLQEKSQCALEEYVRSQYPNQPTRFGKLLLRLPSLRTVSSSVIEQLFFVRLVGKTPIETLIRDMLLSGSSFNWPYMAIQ
# FXN GAA850 act – activators of GAA850 frataxin (FXN) promoter. actives 0.56% (n = 360,000). activation, % at 6 µM. HEK293 lucGAA850 FXN promoter luciferase reporter, 24 h; percent of 10 µM SAHA response;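 active means activation above the average of all compounds screened plus 3 SD, cutoff fixed separately per campaign, cut at about 7.5% in these data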;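 further: 0% = DMSO wells and 100% = 10 µM SAHA wells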
# Gli-Sufu block – blocks Gli-Sufu signaling in a luciferase reporter. Sufu-KO-LIGHT fibroblasts, Gli luciferase reporter luminescence. inhibition, % at 5 µM. actives 0.74% (n = 340,000). AID 588413;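 active means inhibition above about 55%, limit read from the data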;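 further: 0% = DMSO-treated cells and 100% = wells with medium but no cells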
# Cardio protect – myocardial damage modulation in H9c2 cells; H9c2 cardiomyocytes, H2O2 injury protection, ATPLite, 2 h; protection from H2O2 cell death, % at 20 µM; actives 0.63% (n = 360,000); AID 588492;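 active means compounds giving at least 50% protection of heart cells from peroxide-induced death in the single-dose screen, raw or plate-pattern-corrected value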;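 further: 0% = DMSO wells with peroxide and 100% = DMSO wells without peroxide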
# SMARCA2 act conf – SMARCA2 activation, confirmation screen | shares compounds with SMARCA2 act | MG213 cells, MMTV-luciferase with dexamethasone, luminescence, overnight; MG213 cells expressing E1A, Rb sequestered; DMSO wells 0%, reference activator 100% | activation, % at 9.1 µM | actives 30% (n = 3,500);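 active means activation above its plate's cutoff, the mean activation of tested wells plus 3 SD, cut at about 7.9% in these data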
# GAL4-VP16 Luc – counter-screen for SMARCA2 activators: GAL4-VP16 luciferase reporter activation; shares compounds with SMARCA2 act; HEK293 GAL4-VP16 pG5luc reporter, luciferase luminescence; scaled: DMSO wells 0%, SAHA wells 100%; activation, % at 9.1 µM; actives 41% (n = 3,500); AID 686939;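 active means activation above the solvent-only control well mean plus 3 SD, averaged across control plates, cut at about 5.2% in these data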
# * = called active by the depositor; / = no result shown. Rows were chosen to be rich in hits. Some 3.4% of all compounds tested hit in one or more screens of this group.
SMILES,GalR3 antag,SMARCA2 act,COUP-TFII inh,FXN GAA850 act,Gli-Sufu block,Cardio protect,SMARCA2 act conf,GAL4-VP16 Luc
CC(C)C[C@H](NC(=O)CC[C@H]1O[C@@H](n2ccc(=O)[nH]c2=O)[C@H](O)[C@@H]1O)C(=O)O,-7.7,-1.3,4.8,/,/,9.5,/,/
C/C(=N/NC(=O)c1ccc(C(C)(C)C)cc1)c1cccnc1,-6.6,-4.5,2.0,1.2,-13.8,-4.7,/,/
CCCC(=O)Nc1ccc(NC(=O)c2ccco2)c(OC)c1,-7.4,9.7*,-20.4,5.8,-17.8,4.0,6.9,6.5*
O=C(NN=Cc1c(O)ccc2ccccc12)C1CC1,-6.8,-2.4,3.1,-4.8,5.2,48.9,/,/
COc1ccccc1NS(=O)(=O)c1ccc2oc(N)nc2c1,-9.7,10.6*,14.4,-0.2,-10.1,1.1,-0.4,2.5
O=C(Nc1nnc(-c2ccccc2F)s1)c1cccnc1,4.2,1.7,4.7,2.1,-41.5,-7.9,/,/
Cc1ccc2nc(-c3ccc(F)cc3)c(Cc3cccc(F)c3)n2c1,-9.2,8.6*,-26.6,/,/,/,2.8,1.4
CC(C)(C)NC(=S)N/N=C\c1ccc(-c2ccc([N+](=O)[O-])cc2)o1,0.6,3.0,-4.0,2.6,-16.3,9.4,/,/
Cc1nnc(SCc2nc3ccccc3s2)n1N,-2.1,8.5*,-11.4,4.8,-15.4,-8.8,8.2*,4.6
O=C(NCCc1ccc(F)cc1)C1CCN(C(=O)Nc2ccccc2)CC1,-1.0,8.0*,-4.6,-0.9,8.4,6.0,-1.8,1.6
CCN(CC)CCNc1nc(SC)nc2sc3c(c12)CCN(C)C3,-13.3,9.2*,-3.4,1.0,30.1,17.4,7.5,0.2
O=C(CSc1nnc(-c2ccco2)n1-c1ccc(Cl)cc1)Nc1ccc(S(=O)(=O)Nc2nccs2)cc1,/,5.5,2.1,/,/,/,/,/
O=C(NCc1ccccc1)[C@H]1CCCN1C(=O)[C@H]1CCCN1C(=O)c1ccc(F)c(C(F)(F)F)c1,-4.6,-4.1,10.2,/,/,/,/,/
COc1cc(-c2c(C(=O)c3ccccc3)[nH]c(N)c2C(=O)NCCc2c[nH]c3ccccc23)ccc1F,-7.6,2.1,3.3,/,/,/,/,/
Nc1nc(SCc2ccccc2)c2ncn(C3CCCCC3)c2n1,-5.9,0.7,-19.8,7.5,-44.8,-6.2,/,/
CCOc1ccc2nc(/N=C/c3c(C)[nH]n(-c4ccc(C)cc4)c3=O)sc2c1,-4.8,10.7*,-10.5,4.0,-46.0,-3.2,2.3,6.5*
COc1ccc(N(CC(=O)NCCSc2ccccn2)S(=O)(=O)c2ccc(C)cc2)cc1OC,-1.2,-1.4,-4.4,2.1,27.4,-3.7,/,/
O=S(=O)(c1cc(Cl)ccc1Cl)N1CCCC1,-3.4,0.5,2.7,2.5,5.1,-8.5,/,/
Oc1csc(Cc2nc(-c3ccccc3F)cs2)n1,1.4,10.4*,-24.3,3.5,-26.9,-10.8,16.6*,7.0*
O=C(Nc1nc2ncccn2c1-c1ccc(F)cc1)C1CC1,/,8.7*,-3.7,/,/,/,-2.3,0.0
COc1ccc(CCNC(=O)CSc2nc3ccccc3o2)cc1,0.9,-2.5,-16.0,0.5,3.2,-1.8,/,/
O=C(NNC(=O)c1ccc2ccccc2n1)c1ccc(O)cc1,-1.1,-3.2,-15.5,2.7,-1.0,20.7,/,/
COc1ccc(-c2cc(=O)n(CCC#N)[nH]2)cc1,-10.6,12.7*,10.1,-2.4,7.0,-2.2,0.4,2.3
O=C(NCCCN1CCOCC1)c1cccnc1,-5.5,-0.5,-6.1,0.8,-10.3,8.1,/,/
CCOC(=O)N1CCN(C(=O)C2CCN(S(=O)(=O)N3CCC4(CC3)OCCO4)CC2)CC1,-8.7,-2.2,2.5,1.8,-16.2,-2.9,/,/
SMILES,GalR3 antag,SMARCA2 act,COUP-TFII inh,FXN GAA850 act,Gli-Sufu block,Cardio protect,SMARCA2 act conf,GAL4-VP16 Luc
O=C(Nc1ccc(N2CCCCCC2)cc1)c1ccccc1Cl,-5.4,8.0*,-45.9,-3.5,-76.6,1.5,5.3,8.0*
CC(=O)N1CCOc2ccc(S(=O)(=O)NCc3ccc(Cl)cc3)cc21,-8.3,-1.0,1.6,0.6,-28.7,-2.2,/,/
Cc1cc(Cl)c2oc(C(=O)NCC(C)(C)N3CCOCC3)c(C)c2c1,-9.9,9.3*,4.6,2.9,4.0,1.2,3.9,5.2*
O=C(O)c1ccccc1C(=O)NNc1cccc(Cl)n1,-5.2,8.6*,-48.6,3.8,-10.8,-2.8,-0.6,3.8
Fc1cccc(F)c1-n1c(CN2CCOCC2)csc1=S,-8.8,8.7*,10.8,1.4,-6.5,-5.1,-0.7,-0.8
C/C(=N\NC(=O)c1cnccn1)c1ccc([N+](=O)[O-])cc1,-5.1,9.6*,-12.6,1.3,-0.3,1.7,3.9,2.8
CN1[C@H](Cc2ccccc2)COc2cccc(N3CCCC3)c2S1(=O)=O,/,0.8,8.0,/,/,/,/,/
CCCCCCCCCc1conc1C(=O)/C=C/c1ccco1,-0.7,-6.3,-4.7,/,/,/,/,/
Cc1ccc(-c2n[nH]c(=O)c3ccccc23)cc1S(=O)(=O)N(C)CCO,-0.9,0.0,3.5,-0.3,4.2,34.9,/,/
C=CCN1C(=O)C(=O)N(Cc2nc3ccccc3s2)C1=O,-8.2,8.7*,-39.5,4.3,9.7,-5.7,8.2*,8.3*
CC1(C(=O)NS(=O)(=O)Cc2ccccc2C(F)(F)F)CCN1C(=O)C/C=C/c1ccccc1 (centres undefined),-3.4,0.0,-1.9,1.3,/,-6.9,/,/
COc1ccc(NC(=O)c2ccc(-c3ccc(C(C)=O)cc3)o2)cn1,-0.1,12.2*,-4.7,0.9,-58.9,16.6,0.2,3.5
COc1ccc2nc3cc(Cl)ccc3c(Nc3ccc(O)c(CN4CCN(C)CC4)c3)c2c1,-3.1,20.1*,-32.8,1.9,15.8,-13.9,90.8*,2.0
O=c1ccc(Cc2ccccn2)n[nH]1,-4.1,9.5*,-1.2,-0.5,-4.6,-4.3,-3.1,-1.7
COc1ccc([C@H]2OC(=O)C[C@H]2C(=O)N2CCN(C(=O)C3CCCO3)CC2)cc1OC (some centres undefined),/,-5.8,0.1,/,/,/,/,/
Cc1cc(OCC(=O)N(C)C2CCCCC2)ccc1Cl,-7.2,10.1*,-11.9,4.0,-72.0,-3.8,6.2,16.8*
COc1ccc(Cn2ccc3ccc(-c4ccc5ccn(Cc6cccc(F)c6)c5c4)cc32)cc1,/,-1.1,-0.6,/,/,/,/,/
C=CCNC(=O)c1cc(-c2ccc3c(c2)OCO3)on1,-8.9,9.1*,-33.4,0.6,-78.6,-16.6,8.2*,10.4*

# Screens (PubChem BioAssay)
